Measurements taken from the supplement of paper PMC10849652.
Of roughly 8,800 targets only a part is listed; those with a hit were picked by preference. About 0.5% of all pairs of compound and target were hits.

Tests used:
Test in all cases: log2 fold change, soluble protein after heating vs DMSO (PISA); higher = thermal stabilisation; K562 lysate, 10 uM; active = over 0.2 and 3.5 SD of the protein, either way, in both replicates (recomputed)
lapatinib = compound: CS(=O)(=O)CCNCc1ccc(-c2ccc3ncnc(Nc4ccc(OCc5cccc(F)c5)c(Cl)c4)c3c2)o1 [lapatinib]
Procedure, shortened: (§1)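 Quantification was by TMTpro 16plex LC-MS/MS with equalised channel sums, applied to the supernatant after 21,000xg for 90 min. Samples were crude K562 extract at 1 mg/mL protein in PBS pH 7.4 with 1 mM MgCl2, treated with 10 μM compound for 30 min, heated for 3 min across 48°C-58°C, pooled and brought to 0.5% NP-40 at 4°C. Values are log-two fold changes in thermal stability relative to solvent controls, from duplicates.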

pictilisib = compound: CS(=O)(=O)N1CCN(Cc2cc3nc(-c4cccc5[nH]ncc45)nc(N4CCOCC4)c3s2)CC1 [pictilisib]
Procedure, shortened: as §1

crizotinib = compound: C[C@@H](Oc1cc(-c2cnn(C3CCNCC3)c2)cnc1N)c1c(Cl)ccc(F)c1Cl [crizotinib]
Procedure, shortened: as §1

[1] = compound: C[C@H](C1=CC=C(C=C1)C(=O)NC2=C3C=CNC3=NC=C2)N
Procedure, shortened: as §1

duvelisib = compound: C[C@H](Nc1ncnc2nc[nH]c12)c1cc2cccc(Cl)c2c(=O)n1-c1ccccc1 [duvelisib]
Procedure, shortened: as §1

gandotinib = compound: Cc1cc(Nc2cc(CN3CCOCC3)c3nc(C)c(Cc4ccc(Cl)cc4F)n3n2)n[nH]1 [gandotinib]
Procedure, shortened: as §1

tozasertib = compound: Cc1cc(Nc2cc(N3CCN(C)CC3)nc(Sc3ccc(NC(=O)C4CC4)cc3)n2)n[nH]1 [tozasertib]
Procedure, shortened: as §1

doramapimod = compound: Cc1ccc(-n2nc(C(C)(C)C)cc2NC(=O)Nc2ccc(OCCN3CCOCC3)c3ccccc23)cc1 [doramapimod]
Procedure, shortened: as §1

bafetinib = compound: Cc1ccc(NC(=O)c2ccc(CN3CC[C@H](N(C)C)C3)c(C(F)(F)F)c2)cc1Nc1nccc(-c2cncnc2)n1 [bafetinib]
Procedure, shortened: as §1

[2] = compound: Cc1cccc(CC(=O)N2CCc3c2ccc(-c2cn(C)c4ncnc(N)c24)c3F)n1
Procedure, shortened: as §1

nilotinib = compound: Cc1cn(-c2cc(NC(=O)c3ccc(C)c(Nc4nccc(-c5cccnc5)n4)c3)cc(C(F)(F)F)c2)cn1 [nilotinib]
Procedure, shortened: as §1

[3] = compound: Cc1nc(Nc2n[nH]c3c2CN(C(=O)N[C@H](CN(C)C)c2ccccc2)C3(C)C)c2sccc2n1
Procedure, shortened: as §1

dasatinib = compound: Cc1nc(Nc2ncc(C(=O)Nc3c(C)cccc3Cl)s2)cc(N2CCN(CCO)CC2)n1 [dasatinib]
Procedure, shortened: as §1

[4] = compound: Cc1ncc(-c2ccnc(Nc3ccc(S(C)(=O)=O)cc3)n2)n1C(C)C
Procedure, shortened: as §1

[5] = compound: Cn1cc(-c2ccc3c(c2)CCN3C(=O)Cc2cccc(C(F)(F)F)c2)c2c(N)ncnc21
Procedure, shortened: as §1

quisinostat = compound: Cn1cc(CNCC2CCN(c3ncc(C(=O)NO)cn3)CC2)c2ccccc21 [quisinostat]
Procedure, shortened: as §1

tipifarnib = compound: Cn1cncc1[C@@](N)(c1ccc(Cl)cc1)c1ccc2c(c1)c(-c1cccc(Cl)c1)cc(=O)n2C [tipifarnib]
Procedure, shortened: as §1

[6] = compound: NC(=O)Nc1cc(-c2cccc(F)c2)sc1C(=O)N[C@H]1CCCNC1
Procedure, shortened: as §1

[7] = compound: NC(=O)c1cnc(N[C@@H]2CCCC[C@@H]2N)nc1Nc1cccc(-n2nccn2)c1
Procedure, shortened: as §1

[8] = compound: NC1(c2ccc(-c3nc4ccn5c(=O)[nH]nc5c4cc3-c3ccccc3)cc2)CCC1
Procedure, shortened: as §1

Measured: log2 fold change

ALKBH4 (UniProt Q9NXW9)
inactive: lapatinib -0.02 | pictilisib 0.003 | crizotinib 0.04 | [1] -0.055 | duvelisib 0.035 | gandotinib -0.019 | tozasertib 0.047 | doramapimod -0.018 | bafetinib -0.108 | [2] -0.028 | nilotinib -0.053 | [3] -0.05 | dasatinib -0.028 | [4] -0.008 | [5] 0.007 | quisinostat -0.01 | tipifarnib 0.023 | [6] 0.023 | [7] -0.013 | [8] 0.047

AKT2 (UniProt P31751)
Chain of UniProt P31751 (P31751 whole entry, looked up): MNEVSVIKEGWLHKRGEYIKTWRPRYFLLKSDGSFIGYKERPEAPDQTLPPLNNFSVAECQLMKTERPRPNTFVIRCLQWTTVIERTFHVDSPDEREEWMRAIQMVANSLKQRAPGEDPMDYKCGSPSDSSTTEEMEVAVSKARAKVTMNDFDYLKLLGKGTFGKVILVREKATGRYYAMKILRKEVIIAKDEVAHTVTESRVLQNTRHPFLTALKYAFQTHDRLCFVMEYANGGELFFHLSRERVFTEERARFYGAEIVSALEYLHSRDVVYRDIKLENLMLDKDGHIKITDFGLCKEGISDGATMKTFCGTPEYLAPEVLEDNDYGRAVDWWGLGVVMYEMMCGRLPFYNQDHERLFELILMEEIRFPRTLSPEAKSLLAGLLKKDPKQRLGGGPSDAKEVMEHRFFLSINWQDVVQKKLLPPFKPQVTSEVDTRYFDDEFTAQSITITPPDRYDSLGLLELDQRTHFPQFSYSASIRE
inactive: lapatinib -0.022 | pictilisib 0.005 | crizotinib 0.015 | [1] -0.007 | duvelisib -0.005 | gandotinib -0.022 | tozasertib 0.033 | doramapimod -0.015 | bafetinib 0.051 | [2] -0.036 | nilotinib -0.013 | [3] -0.004 | dasatinib 0.003 | [4] -0.008 | [5] 0.005 | quisinostat 0.001 | tipifarnib 0.017 | [6] 0.019 | [7] -0.015
active: [8] 0.559

AHCYL1 (UniProt O43865)
inactive: lapatinib -0.001 | pictilisib 0.008 | crizotinib -0.028 | [1] -0.012 | duvelisib 0.043 | gandotinib -0.067 | tozasertib -0.031 | doramapimod 0.013 | bafetinib -0.047 | [2] 0.001 | nilotinib -0.077 | [3] -0.011 | dasatinib -0.015 | [4] 0.021 | [5] 0.02 | quisinostat -0.079 | tipifarnib -0.001 | [6] 0.066 | [7] -0.005 | [8] -0.087

ACLY (UniProt P53396)
Chain of UniProt P53396 (P53396 whole entry, looked up): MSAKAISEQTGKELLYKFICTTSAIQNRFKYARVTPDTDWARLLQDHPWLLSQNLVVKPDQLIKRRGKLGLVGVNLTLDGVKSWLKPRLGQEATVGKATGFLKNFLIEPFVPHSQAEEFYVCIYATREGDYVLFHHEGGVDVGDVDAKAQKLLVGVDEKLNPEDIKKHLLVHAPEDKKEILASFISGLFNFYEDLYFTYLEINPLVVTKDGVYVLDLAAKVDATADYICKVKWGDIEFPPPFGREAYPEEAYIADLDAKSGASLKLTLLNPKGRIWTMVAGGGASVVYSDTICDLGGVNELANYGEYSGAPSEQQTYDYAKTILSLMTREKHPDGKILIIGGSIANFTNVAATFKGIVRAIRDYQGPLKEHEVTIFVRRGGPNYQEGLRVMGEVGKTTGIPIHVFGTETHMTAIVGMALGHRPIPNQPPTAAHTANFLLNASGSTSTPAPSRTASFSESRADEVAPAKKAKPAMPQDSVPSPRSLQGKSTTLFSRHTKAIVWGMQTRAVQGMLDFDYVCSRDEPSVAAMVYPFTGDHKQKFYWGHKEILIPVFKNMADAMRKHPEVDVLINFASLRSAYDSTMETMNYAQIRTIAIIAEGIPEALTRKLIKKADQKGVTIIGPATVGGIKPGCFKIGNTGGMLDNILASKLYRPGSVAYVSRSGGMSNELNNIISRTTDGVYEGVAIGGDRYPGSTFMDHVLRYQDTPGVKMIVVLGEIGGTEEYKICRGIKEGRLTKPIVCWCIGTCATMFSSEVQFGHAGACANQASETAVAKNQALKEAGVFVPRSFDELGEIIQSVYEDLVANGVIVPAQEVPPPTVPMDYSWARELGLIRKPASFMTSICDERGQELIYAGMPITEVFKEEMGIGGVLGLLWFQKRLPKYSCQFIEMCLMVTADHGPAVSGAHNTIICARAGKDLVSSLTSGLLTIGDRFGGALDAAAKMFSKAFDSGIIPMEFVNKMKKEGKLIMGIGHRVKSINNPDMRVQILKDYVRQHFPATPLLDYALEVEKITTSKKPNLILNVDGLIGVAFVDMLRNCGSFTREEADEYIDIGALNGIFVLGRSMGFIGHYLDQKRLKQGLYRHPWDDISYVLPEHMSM
inactive: lapatinib -0.011 | pictilisib -0.009 | crizotinib -0.005 | [1] -0.025 | duvelisib 0.012 | gandotinib 0.01 | tozasertib 0.003 | doramapimod 0.015 | bafetinib 0.008 | [2] 0.013 | nilotinib -0.005 | [3] -0.016 | dasatinib -0.026 | [4] -0.005 | [5] 0.021 | quisinostat 0.002 | tipifarnib 0.016 | [6] -0.004 | [7] 0.018 | [8] 0.014

ACIN1 (UniProt E7EQT4)
active: [1] -0.28
inactive: lapatinib -0.001 | pictilisib -0.047 | crizotinib -0.1 | duvelisib -0.021 | gandotinib 0.047 | tozasertib 0 | doramapimod 0.068 | bafetinib -0.063 | [2] 0.032 | nilotinib 0.033 | [3] -0.032 | dasatinib 0.043 | [4] 0.006 | [5] 0.195 | quisinostat -0.087 | tipifarnib -0.021 | [6] -0.072 | [7] 0.041 | [8] -0.039

ANKRD54 (UniProt Q6NXT1)
Chain of UniProt Q6NXT1 (Q6NXT1 whole entry, looked up): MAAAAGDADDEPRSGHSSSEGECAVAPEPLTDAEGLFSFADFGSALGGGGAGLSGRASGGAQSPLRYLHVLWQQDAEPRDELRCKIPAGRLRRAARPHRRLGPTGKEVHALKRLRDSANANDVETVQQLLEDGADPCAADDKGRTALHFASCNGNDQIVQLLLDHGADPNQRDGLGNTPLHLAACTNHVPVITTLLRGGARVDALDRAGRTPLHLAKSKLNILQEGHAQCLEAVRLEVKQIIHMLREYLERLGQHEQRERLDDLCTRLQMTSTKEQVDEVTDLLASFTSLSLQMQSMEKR
inactive: lapatinib 0.038 | pictilisib -0.008 | crizotinib 0.058 | [1] 0.01 | duvelisib 0.008 | gandotinib 0.049 | tozasertib -0.002 | doramapimod 0.044 | bafetinib -0.029 | [2] -0.007 | nilotinib 0.053 | [3] -0.003 | dasatinib -0.013 | [4] 0.05 | [5] -0.018 | quisinostat -0.024 | tipifarnib 0.019 | [6] -0.013 | [7] 0 | [8] 0.04

AFF1 isoform 2 (UniProt P51825)
inactive: lapatinib -0.055 | pictilisib -0.063 | crizotinib 0.005 | duvelisib 0.067 | gandotinib 0.341 | tozasertib 0.066 | doramapimod 0.064 | bafetinib -0.04 | nilotinib -0.069 | [3] 0.022 | dasatinib 0.059 | [4] 0.069 | [5] -0.043 | quisinostat -0.01 | tipifarnib 0.028 | [6] -0.005 | [7] 0.194 | [8] 0.008
active: [1] -0.396 | [2] 0.696

ASPH (UniProt Q12797)
inactive: lapatinib -0.035 | pictilisib -0.012 | crizotinib -0.025 | [1] 0.048 | duvelisib -0.022 | gandotinib -0.04 | tozasertib 0.037 | doramapimod 0.008 | bafetinib 0.029 | [2] 0.005 | nilotinib -0.033 | [3] -0.025 | dasatinib 0.089 | [4] 0.011 | [5] -0.019 | quisinostat -0.02 | tipifarnib 0.004 | [6] -0.005 | [7] -0.009 | [8] -0.013

ACAT1 (UniProt P24752)
Chain of UniProt P24752 (P24752 whole entry, looked up): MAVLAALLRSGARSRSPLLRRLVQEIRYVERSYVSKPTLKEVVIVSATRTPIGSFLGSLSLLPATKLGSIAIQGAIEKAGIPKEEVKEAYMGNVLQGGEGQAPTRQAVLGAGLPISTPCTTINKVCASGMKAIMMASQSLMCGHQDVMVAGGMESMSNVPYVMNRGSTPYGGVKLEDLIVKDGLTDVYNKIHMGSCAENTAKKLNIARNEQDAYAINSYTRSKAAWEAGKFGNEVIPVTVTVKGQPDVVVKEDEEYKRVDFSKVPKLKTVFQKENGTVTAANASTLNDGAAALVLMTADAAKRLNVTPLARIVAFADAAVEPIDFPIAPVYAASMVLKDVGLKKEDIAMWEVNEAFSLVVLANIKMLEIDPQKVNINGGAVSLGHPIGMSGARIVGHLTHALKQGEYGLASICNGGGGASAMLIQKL
inactive: lapatinib -0.024 | pictilisib -0.013 | crizotinib 0.029 | [1] -0.018 | duvelisib -0.016 | gandotinib 0.03 | tozasertib -0.009 | doramapimod -0.005 | bafetinib 0.026 | [2] 0.008 | nilotinib 0.028 | [3] -0.021 | dasatinib 0.015 | [4] 0.019 | [5] -0.029 | quisinostat -0.006 | tipifarnib 0.044 | [6] -0.001 | [7] -0.005 | [8] 0.021

ANP32E (UniProt Q9BTT0)
inactive: lapatinib -0.026 | pictilisib 0.003 | crizotinib 0.007 | [1] -0.017 | duvelisib 0.015 | gandotinib 0.013 | tozasertib 0.041 | doramapimod -0.017 | bafetinib -0.003 | [2] -0.032 | nilotinib 0.075 | [3] 0.025 | dasatinib 0.015 | [4] 0.028 | [5] -0.038 | quisinostat 0.016 | tipifarnib -0.02 | [6] -0.011 | [7] -0.065 | [8] 0.023

ADRM1 (UniProt Q16186)
Chain of UniProt Q16186 (Q16186 whole entry, looked up): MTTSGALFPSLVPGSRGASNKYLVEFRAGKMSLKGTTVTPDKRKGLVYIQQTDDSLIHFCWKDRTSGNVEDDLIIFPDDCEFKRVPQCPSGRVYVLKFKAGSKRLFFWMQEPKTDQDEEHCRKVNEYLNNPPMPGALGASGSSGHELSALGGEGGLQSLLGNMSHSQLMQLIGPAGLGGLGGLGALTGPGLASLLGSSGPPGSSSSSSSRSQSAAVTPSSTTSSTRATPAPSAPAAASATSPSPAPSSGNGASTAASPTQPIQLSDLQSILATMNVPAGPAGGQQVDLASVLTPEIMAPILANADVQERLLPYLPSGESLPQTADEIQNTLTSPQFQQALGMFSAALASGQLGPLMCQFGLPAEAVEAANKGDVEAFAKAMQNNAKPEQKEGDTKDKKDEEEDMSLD
inactive: lapatinib -0.009 | pictilisib -0.012 | crizotinib -0.05 | [1] 0.019 | duvelisib 0.03 | gandotinib -0.014 | tozasertib -0.019 | doramapimod 0.042 | bafetinib 0.006 | [2] 0.02 | nilotinib 0.002 | [3] -0.006 | dasatinib -0.063 | [4] 0.015 | [5] -0.003 | quisinostat -0.102 | tipifarnib -0.017 | [6] 0.011 | [7] 0.008 | [8] -0.003

AFF4 (UniProt Q9UHB7)
inactive: lapatinib 0.003 | pictilisib -0.007 | crizotinib -0.033 | [1] 0.011 | duvelisib 0.059 | gandotinib 0.066 | tozasertib 0 | doramapimod 0 | bafetinib 0.05 | [2] 0.001 | nilotinib -0.039 | [3] -0.068 | dasatinib 0.005 | [4] 0.012 | [5] 0.023 | quisinostat 0.02 | tipifarnib 0.065 | [6] 0.032 | [7] -0.026 | [8] 0.022

ABHD13 (UniProt Q7L211)
Chain of UniProt Q7L211 (Q7L211 whole entry, looked up): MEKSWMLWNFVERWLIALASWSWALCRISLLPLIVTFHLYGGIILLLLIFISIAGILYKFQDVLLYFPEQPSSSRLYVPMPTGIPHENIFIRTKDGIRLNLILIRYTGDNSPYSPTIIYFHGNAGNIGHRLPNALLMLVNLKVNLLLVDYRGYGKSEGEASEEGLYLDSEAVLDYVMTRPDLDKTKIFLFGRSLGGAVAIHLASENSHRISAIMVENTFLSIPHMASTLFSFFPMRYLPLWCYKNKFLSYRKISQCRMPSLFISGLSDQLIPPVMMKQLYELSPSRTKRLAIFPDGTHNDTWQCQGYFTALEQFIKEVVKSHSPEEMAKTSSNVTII
inactive: lapatinib -0.059 | pictilisib 0.049 | crizotinib 0.197 | duvelisib 0 | gandotinib 0.193 | tozasertib -0.044 | doramapimod -0.104 | bafetinib -0.197 | [2] 0.184 | nilotinib 0.152 | [3] -0.186 | dasatinib -0.177 | [4] -0.069 | [5] 0.21 | quisinostat 0.121 | tipifarnib -0.233 | [6] -0.029 | [7] 0.037
active: [1] -0.593

AKR1C3 (UniProt P42330)
Chain of UniProt P42330 (P42330 whole entry, looked up): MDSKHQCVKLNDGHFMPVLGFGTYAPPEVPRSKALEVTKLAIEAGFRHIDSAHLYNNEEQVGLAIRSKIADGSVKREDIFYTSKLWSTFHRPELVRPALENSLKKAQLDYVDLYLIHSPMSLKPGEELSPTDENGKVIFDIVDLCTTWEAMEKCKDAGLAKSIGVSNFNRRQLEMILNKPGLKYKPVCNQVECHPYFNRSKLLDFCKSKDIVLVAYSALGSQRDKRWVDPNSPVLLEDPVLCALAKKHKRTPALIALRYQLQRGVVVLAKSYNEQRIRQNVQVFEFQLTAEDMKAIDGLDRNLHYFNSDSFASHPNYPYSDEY
inactive: lapatinib -0.03 | pictilisib -0.024 | crizotinib -0.039 | [1] -0.014 | duvelisib -0.036 | gandotinib 0.052 | tozasertib -0.003 | doramapimod 0.022 | bafetinib 0.022 | [2] -0.026 | nilotinib -0.007 | [3] 0.046 | dasatinib 0.209 | [4] -0.079 | [5] -0.038 | quisinostat -0.055 | tipifarnib 0.04 | [6] 0.036 | [7] -0.059 | [8] -0.013

ANXA2 isoform 2 (UniProt P07355)
Chain of UniProt P07355 (P07355 whole entry, looked up): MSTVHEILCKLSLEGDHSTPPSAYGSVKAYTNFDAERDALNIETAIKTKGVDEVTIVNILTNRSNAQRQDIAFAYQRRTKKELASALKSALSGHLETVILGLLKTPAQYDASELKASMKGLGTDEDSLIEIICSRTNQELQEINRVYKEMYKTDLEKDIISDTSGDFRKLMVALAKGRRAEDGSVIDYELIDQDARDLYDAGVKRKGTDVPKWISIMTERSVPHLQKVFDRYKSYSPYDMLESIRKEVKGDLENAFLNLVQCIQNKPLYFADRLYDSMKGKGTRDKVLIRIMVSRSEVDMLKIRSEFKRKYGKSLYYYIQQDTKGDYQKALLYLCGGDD
inactive: lapatinib 0.009 | pictilisib -0.005 | crizotinib 0.029 | [1] 0.017 | duvelisib -0.028 | gandotinib 0.008 | tozasertib -0.001 | doramapimod -0.024 | bafetinib 0.065 | [2] -0.041 | nilotinib 0.035 | [3] -0.016 | dasatinib 0.048 | [4] 0.003 | [5] -0.017 | quisinostat 0.064 | tipifarnib 0.016 | [6] -0.018 | [7] -0.015 | [8] 0.022

ADAR isoform 4 (UniProt P55265)
Chain of UniProt P55265 (P55265 whole entry, looked up): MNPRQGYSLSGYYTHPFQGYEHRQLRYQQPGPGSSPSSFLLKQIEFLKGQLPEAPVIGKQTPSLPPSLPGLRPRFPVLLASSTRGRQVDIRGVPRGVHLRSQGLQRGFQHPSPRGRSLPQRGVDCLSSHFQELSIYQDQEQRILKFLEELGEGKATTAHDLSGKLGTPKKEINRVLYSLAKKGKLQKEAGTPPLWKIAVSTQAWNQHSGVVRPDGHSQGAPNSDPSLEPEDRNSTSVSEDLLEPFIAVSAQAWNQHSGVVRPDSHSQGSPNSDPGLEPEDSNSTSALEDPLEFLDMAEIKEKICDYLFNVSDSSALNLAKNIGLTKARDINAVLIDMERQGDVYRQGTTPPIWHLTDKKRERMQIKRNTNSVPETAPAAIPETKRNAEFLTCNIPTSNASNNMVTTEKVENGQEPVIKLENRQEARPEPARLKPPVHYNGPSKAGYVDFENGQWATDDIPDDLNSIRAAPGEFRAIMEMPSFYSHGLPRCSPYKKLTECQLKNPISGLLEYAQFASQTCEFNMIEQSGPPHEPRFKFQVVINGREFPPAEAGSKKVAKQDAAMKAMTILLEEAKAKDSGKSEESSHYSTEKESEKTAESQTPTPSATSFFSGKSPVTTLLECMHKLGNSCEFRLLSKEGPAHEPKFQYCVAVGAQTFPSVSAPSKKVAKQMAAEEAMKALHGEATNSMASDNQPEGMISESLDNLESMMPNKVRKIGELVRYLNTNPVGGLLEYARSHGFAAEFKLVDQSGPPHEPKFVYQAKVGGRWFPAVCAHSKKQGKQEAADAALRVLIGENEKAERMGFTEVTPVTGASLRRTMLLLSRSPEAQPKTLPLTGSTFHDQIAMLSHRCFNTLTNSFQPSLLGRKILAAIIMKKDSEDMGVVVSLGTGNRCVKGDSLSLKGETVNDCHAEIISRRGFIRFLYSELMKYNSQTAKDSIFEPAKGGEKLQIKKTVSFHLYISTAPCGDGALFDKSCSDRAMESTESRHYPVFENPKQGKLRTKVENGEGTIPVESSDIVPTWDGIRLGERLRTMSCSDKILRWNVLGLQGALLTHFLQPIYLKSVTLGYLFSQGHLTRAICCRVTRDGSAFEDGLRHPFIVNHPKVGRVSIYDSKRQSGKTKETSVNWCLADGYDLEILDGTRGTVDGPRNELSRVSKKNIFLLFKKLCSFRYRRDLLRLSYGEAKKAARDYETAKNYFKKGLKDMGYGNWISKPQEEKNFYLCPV
inactive: lapatinib 0.023 | pictilisib -0.135 | crizotinib 0 | [1] 0.01 | duvelisib 0.016 | gandotinib -0.038 | tozasertib 0.016 | doramapimod 0.069 | bafetinib -0.16 | [2] 0.028 | nilotinib 0.006 | [3] 0.012 | dasatinib -0.026 | [4] -0.027 | [5] 0.009 | quisinostat -0.114 | tipifarnib -0.009 | [6] 0.015 | [7] -0.009 | [8] 0.029
